Test results as given in paper PMC5700166.

Target: GST-Hu-p50 (Homo sapiens, UniProt P19838 7-356)
Assay: protein-binding microarray (PBM); PBM: ~300 nM protein, 6 mM HEPES pH 7.8, 80 mM KCl, 0.5 mM EDTA, 0.5 mM EGTA, 6% glycerol, 35 ng/ul poly-dIdC, 1% milk, 1 h, room temperature; Ap Aiptasia and Nv Nematostella (sea anemones) / Co Capsaspora / Aq Amphimedon (sponge) / Dm Drosophila / Hu human; RHD is the Rel homology domain; high values mean tight binding
Conditions: dsDNA, one strand shown

Sequence of GST-Hu-p50 (P19838 7-356): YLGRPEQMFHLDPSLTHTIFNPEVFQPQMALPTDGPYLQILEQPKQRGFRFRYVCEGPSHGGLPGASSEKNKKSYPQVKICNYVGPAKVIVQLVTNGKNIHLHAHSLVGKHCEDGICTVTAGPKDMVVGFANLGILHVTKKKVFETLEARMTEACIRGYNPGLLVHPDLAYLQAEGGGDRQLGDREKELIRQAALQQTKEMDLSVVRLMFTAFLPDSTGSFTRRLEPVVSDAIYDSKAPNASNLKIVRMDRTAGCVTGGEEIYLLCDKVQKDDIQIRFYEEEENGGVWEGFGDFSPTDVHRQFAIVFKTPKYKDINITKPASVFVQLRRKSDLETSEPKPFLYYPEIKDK

Sequence | binding signal [z-score]
CCGATTAACATCAAGGGGGGGACTGATGTTAATCGGGTCTTGATTCGCTTGACGCTGCTG | 4.74
CCGATTAACATCACGGAAATACCTGATGTTAATCGGGTCTTGATTCGCTTGACGCTGCTG | 1.12
CCGATTAACATCAGAAAAACACCTGATGTTAATCGGGTCTTGATTCGCTTGACGCTGCTG | 5.37
CCGATTAACATCAGGTGTTTCCATGATGTTAATCGGGTCTTGATTCGCTTGACGCTGCTG | 2.81
CCGATTAACATCACGGGCTTCCCTGATGTTAATCGGGTCTTGATTCGCTTGACGCTGCTG | 1.14
CCGATTAACATCAAATAAGCCCCTGATGTTAATCGGGTCTTGATTCGCTTGACGCTGCTG | 4.31
CCGATTAACATCAACTATCCCCCTGATGTTAATCGGGTCTTGATTCGCTTGACGCTGCTG | 4.09
CCGATTAACATCAGGAAAGGCCCTGATGTTAATCGGGTCTTGATTCGCTTGACGCTGCTG | 2.61
CCGATTAACATCAAAAAAACACCTGATGTTAATCGGGTCTTGATTCGCTTGACGCTGCTG | 6.24
CCGATTAACATCAGGGGGGGTAATGATGTTAATCGGGTCTTGATTCGCTTGACGCTGCTG | 3.7
CCGATTAACATCACGGTGTTTCCTGATGTTAATCGGGTCTTGATTCGCTTGACGCTGCTG | 2.96
CCGATTAACATCACGGGAAGCCCTGATGTTAATCGGGTCTTGATTCGCTTGACGCTGCTG | 1.11
